Shown are actives, neighbours in structure and some others; about 4.7% of the full set was active somewhere.
tim10-1 inh: growth inhibitors of tim10-1 mutant yeast; S. cerevisiae tim10-1 ts strain growth, BacTiter-Glo, 24 h; inhibition, % at 20 µM; 330,000 tested, 2.2% active;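 active = inhibition of at least 40%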;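 also: mutant grown at 25 °C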
ATG4B inh: ATG4B (human) cysteine protease inhibition; Q9Y4P1; ATG4B cleavage of LC3-PLA2, NBD-HPC fluorescence, 1 h; inhibition, % at 8.33 µM; 340,000 tested, 0.51% active; AID 504462; in the data active = inhibition above about 40%
Target sequence (Q9Y4P1 whole entry, looked up): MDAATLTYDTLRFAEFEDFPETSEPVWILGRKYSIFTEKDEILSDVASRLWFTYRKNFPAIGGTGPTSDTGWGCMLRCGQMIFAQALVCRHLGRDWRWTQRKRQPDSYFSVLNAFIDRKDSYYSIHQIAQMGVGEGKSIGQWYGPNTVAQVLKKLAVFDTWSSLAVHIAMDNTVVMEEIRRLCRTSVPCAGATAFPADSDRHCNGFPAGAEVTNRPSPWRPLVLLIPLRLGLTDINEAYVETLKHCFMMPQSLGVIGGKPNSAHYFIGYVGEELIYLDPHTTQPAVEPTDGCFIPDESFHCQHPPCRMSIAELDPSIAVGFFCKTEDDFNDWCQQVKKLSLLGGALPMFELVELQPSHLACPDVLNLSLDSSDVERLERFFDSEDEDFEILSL
SKKanGAS inh: blocks kanamycin growth of S. pyogenes SKKanGAS strain | BacTiter-Glo, 6 h | inhibition, % at 7.5 µM | 300,000 tested, 1.3% active;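 active = mean replicate score, as percent of positive control median, at least 50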;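 also: strain carries kanamycin resistance gene driven by streptokinase promoter and grows in 40 µg/ml kanamycin; loss of luminescence reflects streptokinase promoter inhibition or plain growth inhibition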
TIM10 inh: growth inhibitors of TIM10 yeast strain | inhibition, % at 10 µM | S. cerevisiae TIM10 strain growth, BacTiter-Glo luminescence, 24 h | 330,000 tested, 1.4% active | AID 463195;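 active = inhibition of 40% or more at the single tested concentration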;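 also: wild-type TIM10 isogenic control strain grown at permissive 25 °C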
tim23-1 inh: growth inhibitors of tim23-1 mutant yeast; AID 463212; 330,000 tested, 1.3% active; S. cerevisiae tim23-1 growth, BacTiter-Glo luminescence, 24 h; inhibition, % at 20 µM;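 active = growth inhibition of the mutant yeast at or above 50%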;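 also: temperature-sensitive mutant grown at 25 °C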
PfHsp90 yeast 2: inhibits growth of yeast expressing Plasmodium falciparum Hsp90; S. cerevisiae expressing PfHsp90, BacTiter-Glo ATP, 48 h; yeast lacking PDR1 and PDR3 efflux regulators; inhibition, % at 9.4 µM; 310,000 tested, 0.32% active;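 active = every replicate shows inhibition above about 80%, whatever the replicate mean, limit read from the data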
tim10-1 conf: tim10-1 yeast growth inhibition, confirmed. shares compounds with tim10-1 inh. S. cerevisiae tim10-1 ts strain growth, BacTiter-Glo, 24 h. inhibition, % at 20 µM. 7,400 tested, 56% active. AID 463213;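 active = inhibition of yeast growth at or above a set limit in either of two repeat tests at 20 µM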;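 also: tim10-1 mutant grown at permissive 25 °C to find synthetic lethal compounds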
tim10 confirm: TIM10 yeast growth inhibition, confirmed; 4,600 tested, 63% active; shares compounds with TIM10 inh; S. cerevisiae tim10 strain growth, BacTiter-Glo luminescence, 24 h; AID 463215; inhibition, % at 10 µM;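 active = inhibition of yeast growth at or above a set limit in either of two replicates at 10 µM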; also: this counterscreen used the strain with wild-type TIM10
tim23-1 conf: tim23-1 yeast growth inhibition, confirmed; inhibition, % at 20 µM; 4,400 tested, 83% active; S. cerevisiae tim23-1 growth, BacTiter-Glo luminescence, 24 h; AID 463218; shares compounds with tim23-1 inh;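 active = inhibition above about 39% in either of two replicate wells at 20 µM, limit read from the data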;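 also: temperature-sensitive tim23-1 mutant grown at 25 °C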
ATG4B conf: confirmation of human ATG4B inhibitors | shares compounds with ATG4B inh | ATG4B protease fluorescent substrate cleavage assay | inhibition, % at 8.33 µM | 320 tested, 92% active | AID 504757; in the data active = inhibition above about 39%
PLA2 ctr: PLA2 (human) inhibition in ATG4B counter-screen; 1,600 tested, 66% active; inhibition, % at 8.33 µM; AID 588402; purified PLA2, NBD-C6-HPC fluorescence, 45 min; shares compounds with ATG4B inh; in the data active = inhibition above about 50%
Target sequence (P04054 whole entry, looked up): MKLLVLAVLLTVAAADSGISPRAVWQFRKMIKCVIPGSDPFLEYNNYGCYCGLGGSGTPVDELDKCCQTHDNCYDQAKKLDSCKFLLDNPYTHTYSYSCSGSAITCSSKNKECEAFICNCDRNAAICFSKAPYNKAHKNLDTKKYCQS
Each line names hits and unclear results; the compound was inactive in the other large screens (follow-up assays come after a bar, where shown).

CCOC(=O)c1cc(NC(=O)Nc2ccccc2Cl)c(C)nc1C	none
CC(=O)N(C(C)=O)N1C(=O)/C(=C/c2ccc(Cl)cc2)SC1=S	tim10-1 inh 64, ATG4B inh 68, TIM10 inh 57, tim23-1 inh 75, PfHsp90 yeast 2 114 | tim10-1 conf 58 | tim10 confirm 80 | tim23-1 conf 39 | PLA2 ctr 57
COc1cc(C(=S)N2CCN(C)CC2)ccc1OCC(=O)NCc1ccccc1	none
Cc1cccc(C)c1OCC(O)Cn1c2ccccc2c2ccccc21 (stereo not given)	tim10-1 inh 45, ATG4B inh 53, SKKanGAS inh 88 (no result: PfHsp90 yeast 2) | tim10-1 conf inactive | PLA2 ctr 61
C[C@@]12CCC=C[C@H]1[C@H](c1ccccc1Br)N(Cc1ccccc1)C2=O	tim10-1 inh 43, ATG4B inh 48, TIM10 inh 40, tim23-1 inh 63 (no result: SKKanGAS inh) | tim10-1 conf 51 | tim10 confirm 48 | tim23-1 conf 55 | PLA2 ctr 79
Cc1ccc2nc(C)c(C(=O)O)cc2c1	none
CCC1CCCCN1C(=O)c1cccc(S(=O)(=O)Nc2cc(C(F)(F)F)ccc2Cl)c1 (stereo not given)	none
Cc1c(Cl)c([N+](=O)[O-])nn1Cc1ccc(C(=O)Nc2ccc(Cl)cn2)o1	tim10-1 inh 47, ATG4B inh 46 | tim10-1 conf 34 | ATG4B conf 64 | PLA2 ctr inactive
CCc1nn(CCCC(=O)NCc2ccccc2Br)c(=O)c2cc3occc3n12	tim10-1 inh 43, ATG4B inh 51, SKKanGAS inh 59, tim23-1 inh 50 | tim10-1 conf inactive | tim23-1 conf 54 | ATG4B conf 66 | PLA2 ctr inactive
N#Cc1c(N2CCCC2)nc(N)c2c(N)nc(N3CCCC3)cc12	tim10-1 inh 60, ATG4B inh 74, TIM10 inh 43, tim23-1 inh 81 | tim10-1 conf 54 | tim10 confirm 31 | tim23-1 conf 89 | ATG4B conf inactive | PLA2 ctr inactive
CN(Cc1cc(Cl)cc(Cl)c1)CC(C(=O)c1ccccc1)c1ccccc1 (stereo not given)	none (no result: tim10-1 inh, SKKanGAS inh, TIM10 inh, tim23-1 inh)
Cc1cc(C)cc(N=C2NC(=O)/C(=C/c3cccs3)S2)c1	none
Cc1ccc(SCc2nc(-c3ccncc3)no2)cc1	none
CC(C)(C)c1cc(-c2csc(Nc3ccccc3)[n+]2Cc2ccc(C(=O)O)cc2)cc(C(C)(C)C)c1O	tim10-1 inh 46, ATG4B inh 46, SKKanGAS inh 115, tim23-1 inh 54 | tim10-1 conf 57 | tim23-1 conf 53 | PLA2 ctr 56
Cc1cccc2c1N(CCOc1ccc(C(C)(C)C)cc1)C(=O)C2=O	tim10-1 inh 46, ATG4B inh 57 | tim10-1 conf 33 | ATG4B conf 52 | PLA2 ctr inactive
COc1ccc(C2CC(c3cccs3)=NN2C(=O)CCl)cc1OC (stereo not given)	none
Cc1cccc(N=Cc2cc(Br)cc(Cl)c2O)c1	tim10-1 inh 50, ATG4B inh 40, tim23-1 inh 73 | tim10-1 conf inactive | tim23-1 conf 84 | ATG4B conf 63 | PLA2 ctr inactive
Cc1nn(Cc2c(F)c(F)c(F)c(F)c2F)c(C)c1NC(=O)c1ccc(COc2ccccc2Cl)o1	tim10-1 inh 46, ATG4B inh 68 (no result: PfHsp90 yeast 2) | tim10-1 conf 32 | PLA2 ctr 79
CCCNC(=S)N1CCN(c2nc(C)nc3sc4c(c23)CCCC4)CC1	tim10-1 inh 43, ATG4B inh 49 | tim10-1 conf inactive | PLA2 ctr 78
CCCCCCCCCCCCCCCC[N+](C)(C)CCN(Cc1ccc(OC)cc1)c1ncccn1	tim10-1 inh 97, ATG4B inh 67, TIM10 inh 95, tim23-1 inh 93, PfHsp90 yeast 2 106 (no result: SKKanGAS inh) | tim10-1 conf 98 | tim10 confirm 99 | tim23-1 conf 96 | PLA2 ctr 61
COCCCNC(=O)c1c(N)n(-c2cccc(S(N)(=O)=O)c2)c2nc3ccccc3nc12	none
COc1cccc(CNc2ncnc3cc(Cl)ccc23)c1	none (no result: tim10-1 inh, TIM10 inh, tim23-1 inh)
Cc1cccc(Oc2nc(-c3ccncc3)nc3ccccc23)c1	SKKanGAS inh inconclusive
CC(C)N(C(=O)CSc1nn2c(=O)c(C(C)(C)C)nnc2s1)c1ccccc1	none
Cc1ccsc1CN1CC(=O)N(c2c(C)cccc2C)C1=S	tim10-1 inh 45, ATG4B inh 85 (no result: PfHsp90 yeast 2) | tim10-1 conf 36 | PLA2 ctr 93
O=C(c1ccc(CS(=O)Cc2ccc(Cl)cc2)o1)N1CCN(c2ccccc2F)CC1 (stereo not given)	none
Cc1cc(-c2nnc(SCC(=O)Nc3ccc(C(F)(F)F)cc3)n2C)no1	none
CN1C(=O)S/C(=C/c2cccnc2)C1=O	none
COc1ccccc1CN(C)C(=O)c1cccc(S(=O)(=O)N2CCCC2)c1	none (no result: SKKanGAS inh)
Brc1ccc(-c2c(-c3ccsc3)sc3ccccc23)cn1	none (no result: SKKanGAS inh)
Cc1ccccc1Nc1nc(N)nc(C)c1Br	none (no result: tim10-1 inh, SKKanGAS inh, TIM10 inh, tim23-1 inh)
Cc1cccc(N2C(=O)CN(Cc3cccs3)C2=S)c1	tim10-1 inh 42, ATG4B inh 52 | tim10-1 conf inactive | PLA2 ctr 74
Cc1cccc(Cc2cnc(NC(=O)c3ccc(C)o3)s2)c1	tim10-1 inh 55, ATG4B inh 47, SKKanGAS inh 77, TIM10 inh 45 | tim10-1 conf 40 | tim10 confirm 48 | PLA2 ctr 63
CC1Oc2ccccc2N(CC(=O)c2ccccc2)C1=O (stereo not given)	none (no result: PfHsp90 yeast 2)
CCOc1cc2c3c(c1)C1(Nc4ccccc4S1)C(=O)N3C(C)(C)CC2C (stereo not given)	tim10-1 inh 49, ATG4B inh 43, TIM10 inh 47 | tim10-1 conf 48 | tim10 confirm 32 | PLA2 ctr inactive
Cc1cccc(C(=O)O/N=C2\CCCc3ccccc32)c1	tim10-1 inh 44, ATG4B inh 45 | tim10-1 conf 36 | PLA2 ctr inactive
CC(C)CCNC(=O)C(=O)Nc1ccccc1	none

Screening results: PubChem BioAssay, several laboratories
